Structures are written as SMILES. Compounds without any hit were thinned out: in the full panel of roughly 83,000, 20% have a hit.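 The test compound was applied at a single concentration to cells in 96-well plates for 48 hours, and percent growth was recorded.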 Active and inactive are the calls of the source. Rule for the calls: active = growth percent below 10; inactive = the rest.

For 24 compounds, growth results are on record in PubChem BioAssay (NCI).

The subject of the assay is NCI-H23 lung. The assay is described as follows: NCI-60 one-dose screen, 48 h (100 = growth as untreated, 0 = no growth, -100 = all killed). The settings on record: 10 µM unless noted.
`O=C(Nc1ccc(-c2nc3ccc(NC(=O)c4ccc(Cl)cc4)cc3[nH]2)cc1)c1ccc(Cl)cc1`: the growth was 56% (inactive).

As for `O=C1c2cc(Br)ccc2Oc2cc([N+](=O)[O-])ccc2N1c1ccc(I)cc1F`, the growth was 93% (inactive).

In the case of `Cc1ccc2nc(NC(=O)CSC(=S)N3CCN(c4ccccc4)CC3)sc2c1`, the growth was 83.7% (inactive).

For the compound `CCCCCCC(O)(c1ccc(F)cc1)C(CN1CCOCC1)c1ccccc1` (centres undefined), the growth was 25.4% (inactive).

For `COc1ccc(CCN2CCC(CN(C)Cc3cnn(-c4ccccc4)c3)CC2)cc1`, the growth is 31.9% (inactive).

`NC(=O)CSc1nc(-c2ccc(F)cc2)cc(-c2ccco2)n1`: the growth is 98.7% (inactive).

Consider `CCCSC1=NC2C(N(CC)C(=O)N2CC)N1/N=C/C=C/c1ccccc1[N+](=O)[O-]` (centres undefined), for which the growth was 46.5% (inactive).

On to `O=c1oc2ccc(Cl)cc2c(=O)n1-c1ccc(I)cc1F`, for which the growth is 2.29% (active).

Consider `COc1ccc(C2NCCc3c2[nH]c2ccccc32)cc1CN1CCN(c2ccc(F)cc2)CC1` (centres undefined), for which the growth is 64.8% (inactive).

Turning to `Cc1sc2ncnc(Sc3nc4ccccc4[nH]3)c2c1C`, the growth is 57% (inactive).

For `FC(F)(F)c1cccc(CNC2CCN(CCc3ccccc3)CC2)c1`, the growth was 71.6% (inactive).

On to `O=C(Nc1ccc(I)cc1F)c1cc(Br)ccc1O`, for which the growth was 3.44% (active).

`Cc1ccc2[nH]c(=O)cc(-n3nncc3Cn3c4ccccc4c4ccccc43)c2c1`: the growth was 94.1% (inactive).

For `CC(=O)n1cc(-c2c[nH]c3ccccc23)c(-c2ccc(Cl)cc2)n1`, the growth is 76.2% (inactive).

Consider `CC[C@H](C)[C@@H](C(=O)OC)n1cc(CNC(=O)[C@@H](Cc2ccccc2)NC(=O)OCc2ccccc2)nn1`, for which the growth was 104% (inactive).

For `O=C(Nc1ccc(I)cc1F)c1cc(Cl)ccc1O`, the growth is 1.96% (active).

Turning to `NNC(=O)CNC(=O)Nc1n[nH]c(=S)s1`, the growth was 100% (inactive).

For the compound `COc1ccc(Nc2cc(C)nc(NCc3ccccc3)n2)cc1`, the growth was 56% (inactive).

Regarding `O=C(Nc1ccc(N2CCNCC2)cn1)c1[nH]ncc1Nc1ncnc2sc3c(c12)CCC3`, the growth is 10.7% (inactive).

Take `COc1c(B(O)O)cccc1-c1nc2ccc3[nH]ncc3c2c2c1C1CCC2C1` (centres undefined): the growth was 85.1% (inactive).

In the case of `COC(=O)c1cc2c(n1Cc1ccccc1)-c1oncc1CCC2`, the growth is 81.5% (inactive).

`O=C(Nc1ccc(N2CCNCC2)cc1)c1[nH]ncc1Nc1cc(C2CC2)ncn1`: the growth is 44.3% (inactive).

`CC(C)CCNCC(O)Cn1c2ccccc2c2ccccc21` (centres undefined): the growth is 25.4% (inactive).

`COc1cc(/C=C2\CN(C)C/C(=C\c3cc(CN4CCOCC4)c(O)c(OC)c3)C2=O)cc(CN2CCOCC2)c1O`: the growth was 37.3% (inactive).
